# This is a sample that favours compounds with a hit; in the whole collection about 2.6% have one here.
# 697 NFkB inh – lowers PMA/ionomycin-induced NF-kB signal in 697 B cells. inhibition, % at 4 µM. 697 B-cell NF-kB luciferase reporter, 16 h. AID 435022. actives 0.33% (n = 330,000); in the data active means inhibition above about 35%
# Jurkat NFkB inh – inhibitors of the PMA/ionomycin-induced NF-kB reporter in Jurkat cells | PMA/ionomycin-induced NF-kB luciferase reporter, luminescence | inhibition, % at 4 µM | actives 0.53% (n = 330,000); in the data active means inhibition above about 50%
# H9c2 TAG inh – triacylglycerol accumulation inhibition | actives 0.66% (n = 230,000) | inhibition, % at 12.5 µM | H9c2 cells, Nile Red lipid (TAG) fluorescence; cells loaded with 200 µM oleic acid;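 active means pattern-corrected inhibition of lipid staining of at least 50% with the nuclear-stain viability signal not falling by more than 50%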;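 further: 0% = DMSO wells and 100% = triacsin C control wells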
# COUP-TFII inh – blocks human COUP-TFII nuclear receptor; AID 686940; P24468; inhibition, % at 8.6 µM; HEK293T NGFI-A luciferase reporter, luminescence; actives 0.7% (n = 370,000);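 active means inhibition above a per-plate cutoff, mean inhibition of test wells between control levels plus 3 SD, cut at about 38% in these data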;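 further: cells cotransfected with COUP-TFII expression vector driving the NGFI-A reporter; 0% = median of COUP-TF2 test wells and 100% = reporter-only cells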
# Target sequence (P24468 whole entry, looked up): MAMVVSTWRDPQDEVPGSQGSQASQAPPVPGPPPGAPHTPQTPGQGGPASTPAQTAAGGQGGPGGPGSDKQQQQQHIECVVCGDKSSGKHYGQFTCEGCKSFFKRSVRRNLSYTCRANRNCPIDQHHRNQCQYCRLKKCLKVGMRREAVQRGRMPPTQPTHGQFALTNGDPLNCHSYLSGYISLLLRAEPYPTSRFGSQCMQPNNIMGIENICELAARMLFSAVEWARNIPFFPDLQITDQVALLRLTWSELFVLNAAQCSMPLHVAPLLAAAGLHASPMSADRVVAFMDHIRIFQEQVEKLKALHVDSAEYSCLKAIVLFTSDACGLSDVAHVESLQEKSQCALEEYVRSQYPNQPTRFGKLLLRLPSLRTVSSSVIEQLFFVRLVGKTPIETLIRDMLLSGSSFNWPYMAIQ
# H9c2 protect – modulators protecting cardiomyocytes from myocardial damage | H9c2 cardiomyocytes, H2O2 injury protection, ATPLite, 2 h | protection from H2O2 cell death, % at 20 µM | actives 0.63% (n = 360,000);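 active means compounds giving at least 50% protection of heart cells from peroxide-induced death in the single-dose screen, raw or plate-pattern-corrected value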;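 further: 0% = DMSO wells with peroxide and 100% = DMSO wells without peroxide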
# Gli-Sufu antag – antagonists of Gli-Sufu signaling; Sufu-KO-LIGHT fibroblasts, Gli luciferase reporter luminescence; inhibition, % at 5 µM; actives 0.74% (n = 340,000);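 active means inhibition above about 55%, limit read from the data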;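 further: 0% = DMSO-treated cells and 100% = wells with medium but no cells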
# Starred values were filed as active, the others as inactive; . = no result given.
SMILES,697 NFkB inh,Jurkat NFkB inh,H9c2 TAG inh,COUP-TFII inh,H9c2 protect,Gli-Sufu antag
Cc1ccc(NC(=O)C2CCN(c3nnc(-n4cccc4)s3)CC2)cc1C,.,.,.,17,.,.
Cc1cc(C)c2nc(SCC(=O)N3CC(=O)Nc4ccccc43)c(C#N)cc2c1,-128,49,54*,-29,-1,41
CC(C)CN1CCN(C(=O)COC(=O)c2ccc(S(C)(=O)=O)c([N+](=O)[O-])c2)CC1,.,.,65*,-1,-24,.
C[C@H](O)[C@@H]1C(=O)N2CCc3c([nH]c4cccc(-c5ccccc5)c34)[C@@H]2C[C@@H]1N(C)C(=O)OCc1ccccc1,.,.,.,8,.,.
O=C(CSc1nc2ccccc2c(=O)[nH]1)c1ccc(O)c(O)c1,10,3,.,6,58*,-10
CCCCN1C(=O)N2Cc3ccc(C)cc3C2CS1(=O)=O (stereo not drawn),.,.,.,-38,.,.
C=CC[C@@H](CC(=O)N[C@H](CO)Cc1ccccc1)C(=O)N[C@@H](COC(=O)[C@@H](CC=C)CC(=O)OC(C)(C)C)Cc1ccccc1,4,9,22,-7,63*,0
COc1ccccc1NC(=S)NN=C(C)c1ccccn1,.,.,1,28,18,85*
COC(=O)c1ccc(Cn2c(C)c(C(=O)NCc3cccs3)sc2=O)o1,.,.,9,-3,52*,.
CC(C)[C@@H]1NC(=O)[C@H]2C[C@@]3(c4ccccc4)c4ccccc4N[C@H]3N2C1=O,.,.,.,-3,.,.
Cc1nc2ccc(NS(=O)(=O)c3ccc4c(c3)OCCO4)cc2s1,-5,14,-42,65*,-30,10
COc1ccc2c(c1)nc(N)n2Cc1ccccc1,-4,-4,-26,2,-8,13
CC(=O)C1(C(=O)NCc2ccccc2)CC(c2ccccc2C(F)(F)F)=NO1 (stereo not drawn),.,.,.,-17,.,.
COc1cccc(C(=O)CSc2nnc(-c3cc(OC)c(OC)c(OC)c3)o2)c1,8,4,.,21,58*,7
CCOc1cc(NC(=O)C2CC2)c(OCC)cc1NC(=O)c1ccccn1,15,-10,22,7,53*,4
COc1cc(CN2CCN(CC#Cc3ccccc3)CC2CCO)cc(OC)c1 (stereo not drawn),0,-2,-1,18,-2,57*
COc1ccc(-c2cc(-c3ccccc3)nc(N)n2)c(O)c1,.,.,35,-54,0,12
C=C(C)Cn1c(SCC(=O)N/N=C/c2c(O)ccc3ccccc23)nc2ccccc2c1=O,9,1,.,-5,69*,6
COc1cccc(/C=N/NC(=O)c2cc3cc([N+](=O)[O-])ccc3s2)c1O,.,.,.,12,-4,77*
COC(=O)c1ccc(OCC(=O)Nc2ccccc2C(=O)NC2CC2)cc1,4,14,-18,5,57*,.
COc1ccccc1/C=C\C(=O)NCC(=O)N/N=C/c1ccc(O)cc1O,18,18,1,26,52*,7
CCOC(=O)c1cnc(SC)nc1Oc1cccc(NC(=O)c2cccc(Cl)c2Cl)c1,14,-1,-218,22,71*,2
C[C@H](CO)N1C[C@H](C)[C@@H](CN(C)S(=O)(=O)c2ccccc2)Oc2ccc(NC(=O)Nc3ccccc3)cc2C1=O,3,0,7,12,76*,-5
CC1(C)CC(=O)N(CC(=O)N2CCN(c3cccc(C(F)(F)F)c3)CC2)c2ccccc2S1(=O)=O,.,.,.,5,.,.
CSc1nc(SCC(N)=O)c2c3c(sc2n1)CN(C)CC3,-13,-9,-3,-1,0,99*
SMILES,697 NFkB inh,Jurkat NFkB inh,H9c2 TAG inh,COUP-TFII inh,H9c2 protect,Gli-Sufu antag
CCC(C)NC(=O)c1ccc2nc(-c3ccc(OC)c(OC)c3)c(-c3ccc(OC)c(OC)c3)nc2c1 (stereo not drawn),10,-15,.,9,71*,7
CCN(C[C@H]1N[C@@](Cc2ccccc2)(C(=O)OC)[C@H]2C(=O)N(C)C(=O)[C@@H]12)S(=O)(=O)c1ccc(OC)cc1,4,-12,1,-10,60*,0
COc1ccc2ccccc2c1CN1CCN(c2ncc(Cc3ccccc3)cn2)CC1,.,.,.,8,.,.
Cc1ncc(CO)c2c1Oc1nc(-c3ccccc3)nc(SCC(=O)Nc3cccc(O)c3)c1C2,20,6,.,20,63*,0
COC(=O)[C@]12C[C@H](CC(=O)N3CCSCC3)C(=O)N(Cc3ccc(Cl)cc3Cl)C1=C[C@H](C(C)(C)C)O[C@@H]2C,.,.,.,4,.,.
N#C/C(=N\Nc1ccccc1)C(N)=S,-19,10,-1,-13,-11,13
O=C(/C=C/c1ccc(-c2ccccc2)cc1)NC1=NCCS1,.,.,.,-29,.,.
COc1ccc(CCN2C(=O)C3C4C=CC(C5CC45)C3C2=O)cc1OC (stereo not drawn),1,-1,-18,-9,-7,-18
COc1ccc(S(=O)(=O)N2CCCC2CNC(=O)C(=O)Nc2ccc(C)cc2)cc1 (stereo not drawn),8,8,23,-2,-6,-12
O=C(OC12CCCN(C1)/C(=C/c1cccnc1)C2)c1cccc(F)c1 (stereo not drawn),.,.,.,33,.,.
NC(=S)n1[nH]c(-c2ccc([N+](=O)[O-])cc2)c(N=Nc2ccc(Cl)cc2)c1=O,.,.,12,.,-23,60*
C/C(=N\NC(=O)c1ccccc1OCc1ccc(F)cc1)c1ccccn1,-80,37,-3,-9,53*,47
CCCC1CCC2(CC1)CCC2OC(=S)NCc1ccc(Cl)cc1 (stereo not drawn),.,.,.,-2,.,.
CCC[C@@H](/C=C/C(=O)OC(C)(C)C)Sc1ccc(N)cc1,.,.,.,1,.,.
Cc1nc(C)c(C(=O)NCc2ccc(Cl)cc2)o1,-4,4,.,.,-5,.
CCOc1cc(-c2cc(-c3ccc(N)cc3)nc(N)c2C#N)ccc1O,26,-11,-6,-14,116*,2
Cc1ccc(C(=O)N(C)[C@H]2C[C@H]3c4[nH]c5c(-c6ccc7c(c6)OCO7)cccc5c4CCN3C[C@H]2[C@H](C)O)cc1,.,.,.,-1,.,.
COc1cc2cc3c(N)c(C(=O)NCc4ccco4)sc3nc2cc1OC,7,-3,10,.,58*,-48
C[C@]12CC[C@@H]3c4ccc(O)cc4[C@@H](O)C[C@H]3[C@@H]1CC[C@@H]2O,-9,2,.,.,.,.
Cc1cc(/C=N/n2cnnc2)c(C)n1-c1ccc(Cl)cc1,18,19,.,9,8,1
COc1cccc2cc(-c3nc(-c4cccs4)cs3)c(=O)oc12,-60,-82,-4,-34,87*,-86
CN(C)c1ccc(/C=C/c2cccc[n+]2[O-])cc1,-34,-30,13,-12,0,-35
